Unmarked numbers belong to inactive results. Results filed as inconclusive are left out. The source made the active and inactive calls. Unless noted, calls come from the whole dose curve; as a rule, active = well fitted curve in either direction with a large enough effect (not every such curve was filed as active); inconclusive = small, poorly fitted or top-dose-only effect, or another doubt; inactive = flat fitted curve, though single readings scatter.
Tests used:
[1] = target: Lysosomal acid glucosylceramidase (Homo sapiens) (UniProt P04062); assay: Glucocerebrosidase-p2 (AID 348; in the data active = potency below about 10 µM; note: potency is the fitted concentration of half-maximal effect); details: purified GBA, blue fluorogenic substrate, 40 min
Lysosomal acid glucosylceramidase (Homo sapiens), sequence (P04062 whole entry, looked up): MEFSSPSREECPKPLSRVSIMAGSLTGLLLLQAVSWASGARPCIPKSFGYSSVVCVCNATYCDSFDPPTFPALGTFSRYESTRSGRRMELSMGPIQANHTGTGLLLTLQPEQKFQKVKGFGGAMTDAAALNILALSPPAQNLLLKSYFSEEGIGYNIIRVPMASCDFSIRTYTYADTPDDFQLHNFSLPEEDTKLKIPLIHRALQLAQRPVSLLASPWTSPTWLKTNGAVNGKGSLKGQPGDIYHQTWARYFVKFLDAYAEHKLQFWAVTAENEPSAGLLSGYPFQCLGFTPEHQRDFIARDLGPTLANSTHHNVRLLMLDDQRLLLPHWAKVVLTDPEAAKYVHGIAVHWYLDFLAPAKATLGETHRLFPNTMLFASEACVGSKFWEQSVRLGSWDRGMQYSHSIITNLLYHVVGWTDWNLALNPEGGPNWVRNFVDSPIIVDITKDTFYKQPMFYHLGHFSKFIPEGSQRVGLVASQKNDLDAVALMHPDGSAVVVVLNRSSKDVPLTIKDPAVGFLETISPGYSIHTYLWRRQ
How it was run: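 Compounds titrated from 0.6 nM upwards against 0.2 nM enzyme in pH 5.9 citric acid/KH2PO4, taurocholate, tween-20; blue fluorogenic substrate 80 uM, 40 min room temperature, stopped and read Ex 365/Em 440 for AC50.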

[2] = AP1 Signaling Pathway (AID 357); details: ME-180 AP-1-bla reporter, EGF-induced, beta-lactamase ratio, 5 h; at 7.69 µM (top of the series) unless noted;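 note: ME-180 reporter cells stimulated with EGF at its EC50 level; % is set by controls: 0 for no effect and ±100 for the full control effect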
How it was run: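 AP-1-bla ME-180 cells, Opti-MEM + 0.5% dialyzed FBS, plated overnight 37 °C. Cpd titration + EC50 EGF, 5 h 37 °C. CCF4 2.5 h RT; ex 405, em 460/530 ratio → %activity, AC50.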

[3] = target: Cytochrome P450 1A2 (Homo sapiens) (UniProt P05177); assay: p450-cyp1a2 (AID 410; calls by dose curve; note: potency is the fitted concentration of half-maximal effect;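 for activity change, negative = inhibition: -100% = full effect of reference inhibitor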); details: recombinant CYP1A2, luciferin-ME demethylation, luminescence; series mostly up to 11.4 µM
Cytochrome P450 1A2 (Homo sapiens), sequence (P05177 whole entry, looked up): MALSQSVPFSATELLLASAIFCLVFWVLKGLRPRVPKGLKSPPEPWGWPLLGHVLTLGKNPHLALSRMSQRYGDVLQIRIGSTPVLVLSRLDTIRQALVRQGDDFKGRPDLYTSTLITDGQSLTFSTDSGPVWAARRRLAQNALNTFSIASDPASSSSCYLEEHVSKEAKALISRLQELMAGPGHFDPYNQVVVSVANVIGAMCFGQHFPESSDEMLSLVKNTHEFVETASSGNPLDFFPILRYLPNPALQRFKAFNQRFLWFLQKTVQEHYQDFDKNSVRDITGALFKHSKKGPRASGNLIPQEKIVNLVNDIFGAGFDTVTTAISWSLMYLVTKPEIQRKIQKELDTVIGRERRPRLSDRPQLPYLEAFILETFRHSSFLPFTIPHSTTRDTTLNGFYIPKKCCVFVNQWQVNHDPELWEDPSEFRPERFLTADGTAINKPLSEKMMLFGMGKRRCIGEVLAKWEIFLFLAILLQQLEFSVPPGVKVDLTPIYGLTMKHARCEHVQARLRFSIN
How it was run: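 20nM CYP1A2 with 100uM Luciferin-ME (at Km) in 100mM KPO4; compound preincubated 10 min, NADPH regeneration added, 60 min at room temperature. Luciferin quantified by luminescence after detection reagent; normalized to 57 uM furafylline.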

[4] = NFAT Signaling Pathway (AID 444); details: Jurkat NFAT-bla M1, carbachol, beta-lactamase ratio, 5 h; at 7.69 µM (top of the series) unless noted;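 note: carbachol stimulus at about its EC50 of 1 µM final; % is set by controls: 0 for no effect and ±100 for the full control effect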
How it was run: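 Jurkat cells with NFAT-driven β-lactamase reporter and co-expressed M1 receptor, stimulated with carbachol (final 1 uM, ~EC50), compound titration, 5 h at 37 °C. CCF4 loaded 1 h at RT; 460/530 nm ratio gave %activity and AC50.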

[5] = Stat Signaling Pathway (AID 446); details: ME-180 SIE beta-lactamase reporter, IL-6 stimulated, 5 h; at 7.69 µM (top of the series) unless noted;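 note: ME-180 cervical cancer cells given 40 pM IL-6 alongside compound; SIE-controlled beta-lactamase reporter measured as 460/530 nm FRET emission ratio; % is set by controls: 0 for no effect and ±100 for the full control effect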
How it was run: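 ME-180 SIE-bla cells; overnight plating; cpd + IL-6 40 pM, 5 h, 37 C; LiveBLAzer 2.5 h RT; 460/530 nm emission ratio. Normalized to 300 pM IL-6 and 125 nM JAK inhibitor controls.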

[6] = target: Glucocorticoid receptor (Homo sapiens) (UniProt P04150); assay: GR-GFP Redistribution (AID 450;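 active = compounds whose dose series gives a full or clear partial fitted curve of increased nuclear translocation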; note: potency is the fitted concentration of half-maximal effect); details: U2OS GR-GFP nuclear translocation, laser cytometry, 2 h
Glucocorticoid receptor (Homo sapiens), sequence (P04150 whole entry, looked up, the tested form may be a part): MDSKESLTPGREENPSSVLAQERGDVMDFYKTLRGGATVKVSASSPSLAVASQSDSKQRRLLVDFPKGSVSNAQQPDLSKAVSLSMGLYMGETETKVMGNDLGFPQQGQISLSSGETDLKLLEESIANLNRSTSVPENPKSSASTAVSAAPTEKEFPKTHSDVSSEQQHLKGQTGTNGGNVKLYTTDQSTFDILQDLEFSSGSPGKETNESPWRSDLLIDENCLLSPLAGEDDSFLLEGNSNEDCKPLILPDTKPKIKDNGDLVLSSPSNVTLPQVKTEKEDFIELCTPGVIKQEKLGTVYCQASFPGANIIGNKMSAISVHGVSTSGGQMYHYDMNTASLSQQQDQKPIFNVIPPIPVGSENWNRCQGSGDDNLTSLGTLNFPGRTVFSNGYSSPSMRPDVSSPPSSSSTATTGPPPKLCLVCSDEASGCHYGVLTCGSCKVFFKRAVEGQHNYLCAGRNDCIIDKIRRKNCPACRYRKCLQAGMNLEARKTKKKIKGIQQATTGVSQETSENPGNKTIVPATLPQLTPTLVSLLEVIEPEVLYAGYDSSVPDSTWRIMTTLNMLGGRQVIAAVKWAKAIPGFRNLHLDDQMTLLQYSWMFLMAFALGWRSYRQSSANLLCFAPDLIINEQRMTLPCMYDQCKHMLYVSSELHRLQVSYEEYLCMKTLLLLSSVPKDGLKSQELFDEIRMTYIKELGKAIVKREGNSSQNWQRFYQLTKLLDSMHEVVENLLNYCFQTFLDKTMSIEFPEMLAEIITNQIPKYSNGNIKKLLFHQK

[7] = target: Glucocorticoid receptor (Homo sapiens) (UniProt P04150); assay: GR-EFC Redistribution (AID 451; calls by dose curve; note: potency is the fitted concentration of half-maximal effect); details: CHO-K1 GR-EFC translocation, beta-gal luminescence, 2 h
How it was run: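 CHO-K1 cells expressing nuclear EA and GR-ED fragments of b-gal; compounds titrated up to 46 uM final, 2 h at 37 C. GR nuclear translocation read as complemented b-gal luminescence after 1 h RT detection.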

[8] = target: Mitogen-activated protein kinase 10 (Mus musculus) (UniProt Q61831); assay: JNK3 AlphaScreen Assay (AID 530); details: JNK3 lysate, c-Jun phosphorylation; series mostly up to 11.4 µM;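 note: kinase came from lysate of stimulated human HepG2 cells; signal reports phosphorylation of biotinylated GST-cJun 1-79 at Ser73 with 10 µM ATP; % is set by controls: 0 for no effect and ±100 for the full control effect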
How it was run: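 Pre-activated (IL-1β/TNFα) JNK3 in HepG2 lysates phosphorylates biotin-GST-cJun(1-79), 10 uM ATP; anti-phospho-cJun(Ser73) AlphaScreen read at room temperature, pH 7.6 Tris buffer. Compounds pre-incubated 15 min as titrations.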

[9] = target: 3',5'-cyclic-AMP phosphodiesterase 4B (Homo sapiens) (UniProt Q07343); assay: qHTS Assay for Inhibitors of PDE-IV (AID 607; active = well fitted activation curve with a large enough effect in the main read-out, with a control signal flat, not every such curve was filed as active; note: % of control where 0% means no effect); details: HEK293 ACTOne CNG channel cells, membrane potential fluorescence; series mostly up to 22.9 µM
3',5'-cyclic-AMP phosphodiesterase 4B (Homo sapiens), sequence (Q07343 whole entry, looked up): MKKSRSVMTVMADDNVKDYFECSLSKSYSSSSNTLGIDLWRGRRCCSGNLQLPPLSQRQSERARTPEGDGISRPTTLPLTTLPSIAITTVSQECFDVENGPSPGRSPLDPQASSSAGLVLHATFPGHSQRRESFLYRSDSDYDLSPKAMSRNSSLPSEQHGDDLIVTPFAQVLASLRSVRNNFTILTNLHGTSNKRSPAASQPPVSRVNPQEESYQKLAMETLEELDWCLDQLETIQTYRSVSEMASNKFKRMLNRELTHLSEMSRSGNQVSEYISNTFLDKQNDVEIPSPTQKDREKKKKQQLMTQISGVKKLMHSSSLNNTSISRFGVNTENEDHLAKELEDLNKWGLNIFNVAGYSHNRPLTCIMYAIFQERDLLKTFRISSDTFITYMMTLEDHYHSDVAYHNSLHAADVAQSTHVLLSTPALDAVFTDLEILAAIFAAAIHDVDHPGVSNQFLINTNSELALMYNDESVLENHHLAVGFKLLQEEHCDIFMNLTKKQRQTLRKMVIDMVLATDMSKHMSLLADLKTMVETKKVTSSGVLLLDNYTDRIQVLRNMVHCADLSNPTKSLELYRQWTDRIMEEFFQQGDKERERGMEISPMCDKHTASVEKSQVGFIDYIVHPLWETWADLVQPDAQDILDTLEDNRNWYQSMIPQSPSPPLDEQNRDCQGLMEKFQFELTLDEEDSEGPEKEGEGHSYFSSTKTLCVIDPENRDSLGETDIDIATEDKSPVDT
How it was run: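 ACTOne HEK293 cells carry a modified cAMP-gated CNG channel and express endogenous PDE4; plated 1000 cells/well, compounds up to 22.9 uM final. Membrane-potential dye fluorescence (ex 535/em 590) was read; parental cells received 10 uM forskolin + 100 uM RO 20-1724.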

[10] = target: Cytochrome P450 2C19 (Homo sapiens) (UniProt P33261); assay: qHTS Assay for Inhibitors and Substrates of Cytochrome P450 2C19 (AID 899; active = well fitted inhibition curve with a large enough effect; note: nearly all actives have a fitted effect of over 60% in size; note: potency is the fitted concentration of half-maximal effect); details: recombinant CYP2C19, luciferin-H EGE luminescence; series mostly up to 11.4 µM
Cytochrome P450 2C19 (Homo sapiens), sequence (P33261 whole entry, looked up): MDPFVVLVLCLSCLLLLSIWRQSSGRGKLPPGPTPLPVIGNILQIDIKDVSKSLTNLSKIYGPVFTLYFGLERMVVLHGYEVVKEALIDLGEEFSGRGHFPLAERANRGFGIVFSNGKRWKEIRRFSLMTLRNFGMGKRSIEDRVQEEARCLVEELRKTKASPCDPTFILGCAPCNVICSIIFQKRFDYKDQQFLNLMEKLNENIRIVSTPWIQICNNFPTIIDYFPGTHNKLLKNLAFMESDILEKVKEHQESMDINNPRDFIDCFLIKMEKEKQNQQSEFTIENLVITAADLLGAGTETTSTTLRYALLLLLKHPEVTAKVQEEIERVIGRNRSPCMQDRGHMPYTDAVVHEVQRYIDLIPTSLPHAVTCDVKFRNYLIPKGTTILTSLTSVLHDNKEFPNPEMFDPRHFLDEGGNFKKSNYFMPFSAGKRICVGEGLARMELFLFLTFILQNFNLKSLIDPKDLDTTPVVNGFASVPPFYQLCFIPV
How it was run: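 5 nM human CYP2C19 with 10uM Luciferin-H EGE (at KM) in 50mM KPO4, compound preincubated 10 min at 37C, then NADPH regeneration for 60 min at 37C. Luciferin read by luminescence after detection reagent; normalized to 57uM ketoconazole as full inhibition.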

[11] = target: Cytochrome P450 2D6 (Homo sapiens) (UniProt P10635); assay: qHTS Assay for Inhibitors and Substrates of Cytochrome P450 2D6 (AID 891; active = well fitted inhibition curve with a large enough effect; note: nearly all actives have a fitted effect of over 60% in size; note: potency is the fitted concentration of half-maximal effect); details: recombinant CYP2D6, luciferin-ME EGE luminescence; series mostly up to 11.4 µM
Cytochrome P450 2D6 (Homo sapiens), sequence (P10635 whole entry, looked up): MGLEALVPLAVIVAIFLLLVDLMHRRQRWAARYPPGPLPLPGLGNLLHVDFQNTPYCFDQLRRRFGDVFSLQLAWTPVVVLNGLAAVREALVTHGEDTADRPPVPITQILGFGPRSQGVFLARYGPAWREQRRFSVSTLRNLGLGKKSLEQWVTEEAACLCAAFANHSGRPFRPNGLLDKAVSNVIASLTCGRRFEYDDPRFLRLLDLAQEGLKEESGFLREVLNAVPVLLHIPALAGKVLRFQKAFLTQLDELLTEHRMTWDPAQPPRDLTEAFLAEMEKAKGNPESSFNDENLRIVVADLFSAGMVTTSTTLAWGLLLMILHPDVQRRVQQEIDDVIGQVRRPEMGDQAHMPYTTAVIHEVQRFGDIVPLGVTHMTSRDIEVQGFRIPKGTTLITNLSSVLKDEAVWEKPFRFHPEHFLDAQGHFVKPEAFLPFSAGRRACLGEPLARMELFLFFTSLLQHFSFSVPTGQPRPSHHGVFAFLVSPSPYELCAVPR
How it was run: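 Human CYP2D6 (5 nM) with 30 uM Luciferin-ME EGE (at Km) in 100 mM KPO4, compound preincubated 10 min, then NADPH regeneration system for 60 min at room temperature. Luciferin read by luminescence; normalized to 1.43 uM quinidine.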

Row | Structure (SMILES) | Potency [1] | activity change, negative = inhibition [2] | Potency [3] | activity change, negative = inhibition [4] | activity, negative = inhibition [5] | Potency [6] | Potency [7] | Potency [8] | Potency [9] | Potency [10] | Potency [11] | activity change, negative = inhibition [3]
1 | c1ccc2c(c1)c1ccccc1n2Cn1c2ccccc2c2ccccc21 | > 11.4 µM | 10.8% | 251 nM (active) | -5.02% | 8.5% | > 46 µM | > 9.22 µM | inactive | inactive | 0.398 µM (active) |  | 
2 | O=C(C[C@@H](c1ccccc1)N1CCCCC1)c1ccccc1 | > 11.4 µM | 2.69% | 1260 nM (active) | 5.6% | -14.9% | > 46 µM | > 9.22 µM | inactive | inactive | 2.51 µM (active) |  | 
3 | O=S(=O)(O)c1ccc(N=Nc2ccccc2)cc1 | > 11.4 µM | -9.23% | inactive | 7.04% | 0.896% | > 46 µM | > 9.22 µM | inactive | inactive |  | inactive | 
4 | O=C(O)[C@@H]1[C@@H](C(=O)O)[C@]23C[C@@]2(C(=O)O)[C@]2(C(=O)O)CCC3=C3CCCC312 | > 11.4 µM | 10.3% | 2510 nM (active) | 0.691% | -2.48% | > 46 µM | > 9.22 µM | inactive | inactive |  | inactive | 
5 | CN(Cc1cc(Cl)cc(Cl)c1O)Cc1c(O)ccc2ccccc12 | > 11.4 µM | -8.51% | 631 nM (active) | -4.41% | -1.99% | > 46 µM | > 9.22 µM | inactive | inactive | 1.26 µM (active) | 1.26 µM (active) | 
6 | C[C@]12CC[C@H]3c4ccc(O)cc4CC[C@@H]3[C@H]1C/C(=N/O)[C@H]2O | > 11.4 µM | -6.54% | inactive | 3.7% | 1.89% | > 46 µM | > 9.22 µM | inactive | inactive |  | inactive | 
7 | Oc1ccc2ccccc2c1CN(Cc1c(O)ccc2ccccc12)C1CCCCC1 | > 11.4 µM | 3.63% | 631 nM (active) | -9.52% | -14.2% | > 46 µM | > 9.22 µM | inactive | inactive |  | 0.631 µM (active) | 
8 | O=C(O)CCSCc1ccccc1 | > 11.4 µM | 4.81% | inactive | -0.126% | -0.355% | > 46 µM | > 9.22 µM | inactive | inactive | inactive |  | 
9 | OC[C@@H]1O[C@@H](O)[C@H](N=Cc2ccc3c(c2)OCO3)[C@@H](O)[C@@H]1O | > 11.4 µM | 5.99% |  | 3.26% | 2.95% | > 46 µM | > 9.22 µM | inactive | inactive | inactive |  | -24.4% [at 2.29 µM]
10 | C[N+](C)(N)CCC[N+](C)(C)N | > 11.4 µM | 6.06% | inactive | 24.5% | 8.44% | > 46 µM | > 9.22 µM | inactive | inactive | inactive | inactive | 
11 | CN(C)Cc1ccc(C(C)(C)C)cc1-c1cc(C(C)(C)C)ccc1CN(C)C | > 11.4 µM | -1.36% | 3980 nM (active) | 6.36% | -4.38% | > 46 µM | > 9.22 µM | inactive | inactive | inactive |  | 
12 | N=C(N)SCCCN | > 11.4 µM | 2.32% | 6310 nM (active) | 3.8% | 5.52% | > 46 µM | > 9.22 µM | inactive | inactive | inactive |  | 
13 | O=C(O)CCCc1ccc2ccc3ccccc3c2c1 | > 11.4 µM | -11.1% | 2000 nM (active) | -6.89% | -2.84% | > 46 µM | > 9.22 µM | inactive | inactive | inactive | inactive | 
14 | O=C(O)CC1(C(=O)O)CCCCC1 | > 11.4 µM | -1.19% |  | 7.95% | 1.85% | > 46 µM | > 9.22 µM | inactive | inactive | inactive | inactive | 5.1% [at 2.29 µM]
15 | N/C(CC/C(N)=N/O)=N\O | > 11.4 µM | -3.76% | inactive | 7.17% | -0.993% | > 46 µM | > 9.22 µM | inactive | inactive |  | inactive | 
16 | Cc1cc(C(C)(C)C)cc(CNC2CCCCC2)c1O | > 11.4 µM | 8.19% | 3160 nM (active) | 22.7% | 10.5% | > 46 µM | > 9.22 µM | inactive | inactive | 0.02 µM (active) | 0.501 µM (active) | 
17 | Cn1c(=O)c2[nH]c(CCCCc3nc4ccccc4[nH]3)nc2n(C)c1=O | > 11.4 µM | -12.7% | inactive | 25% | 5.57% | > 46 µM | > 9.22 µM | inactive | inactive | inactive | inactive | 
18 | Clc1nc(NCCc2ccccc2)c2ncn(-c3ccccc3)c2n1 | > 11.4 µM | -9.15% | 501 nM (active) | -0.663% | -22.9% | > 46 µM | > 9.22 µM | inactive | inactive | 0.501 µM (active) |  | 
19 | CC[C@@]1([N+](=O)[O-])C[C@H]2C=C[C@@H]1C2 | > 11.4 µM | 9.4% |  | 4.68% | 3.53% | > 46 µM | > 9.22 µM | inactive | inactive | inactive | inactive | -12.9% [at 2.29 µM]
20 | CC(CC(=O)O)(CC(=O)O)C(=O)O | > 11.4 µM | -0.949% | inactive | 18.4% | 9.05% | > 46 µM | > 9.22 µM | inactive | inactive | inactive | inactive | 
21 | Cc1cn([C@H]2C[C@H](O)[C@@H](COC(N)=O)O2)c(=O)[nH]c1=O | > 11.4 µM | 2.02% |  | 0.228% | 6.97% | > 46 µM | > 9.22 µM | inactive | inactive |  | inactive | -14.6% [at 2.29 µM]
22 | Nc1nc(Cl)cc(NCCO)n1 | > 11.4 µM | -4.13% | inactive | 10.4% | 4.67% | > 46 µM | > 9.22 µM | inactive | inactive | inactive | inactive | 
23 | COc1ccc2cc(C(=O)CCC(=O)O)ccc2c1 | > 11.4 µM | 1.75% | 794 nM (active) | 19.6% | 6.44% | > 46 µM | > 9.22 µM | inactive | inactive | 2 µM (active) |  | 
24 | CC(C)(CN)CN | > 11.4 µM | 0.738% | inactive | 2.82% | 0.176% | > 46 µM | > 9.22 µM | inactive | inactive |  | inactive | 
25 | O[C@@H]1[C@@H](OCc2ccccc2)OC[C@H](O)[C@@H]1O | > 11.4 µM | 17.3% | inactive | -8.65% | 4.2% | > 46 µM | > 9.22 µM | inactive | inactive | inactive |  | 
26 | COc1ccc(-c2cc([C@H](O)[C@@H]3CCCCN3)c3ccccc3n2)cc1 | > 11.4 µM | 27.7% |  | 23.2% | 2.85% | > 46 µM | > 9.22 µM | inactive | inactive | 3.98 µM (active) | 3.16 µM (active) | -11% [at 2.29 µM]
27 | S=C(Nc1ccc2cn[nH]c2c1)Nc1ccc2cn[nH]c2c1 | > 11.4 µM | -15% | 126 nM (active) | 19.4% | 1.71% | > 46 µM | > 9.22 µM | inactive | inactive |  | 2 µM (active) | 
28 | O=C(O)C1CC2(C1)CC(C(=O)O)C2 (stereo not given) | > 11.4 µM | 1.62% |  | 10.7% | 12.7% | > 46 µM | > 9.22 µM | inactive | inactive | inactive |  | -6.3% [at 2.29 µM]
29 | O=C(O)c1cc2ccccc2c(S(=O)(=O)O)c1O | > 11.4 µM | 2.94% | inactive | 7.56% | 3.56% | > 46 µM | > 9.22 µM | inactive | inactive |  | inactive | 
